Results filed as inconclusive are left out. The source made the active and inactive calls. Calls come from the whole dose curve; as a rule, active = well fitted curve in the direction sought with a large enough effect; inconclusive = small, poorly fitted or top-dose-only effect, or another doubt; inactive = no such curve, though single readings can be large; an effect the other way counts as inactive or inconclusive.
Key:
[1] = qHTS of pediatric cancer cell lines to identify multiple opportunities for drug repurposing: Confirmatory screen for Rh18 cells (AID 1347125); note: nearly all actives have a fitted effect of over 55% in size; note: potency is the fitted concentration of half-maximal effect
How it was run: (§1)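 Cells (500-1,000/well) rested 5 h, then received compounds for 48 h; metabolically active cells were measured by CellTiter-Glo luminescence. Final concentrations spanned up to 46 µM (MIPE, 11-point) or 0.59 nM-46 µM (NPC, 8-point) in primary screens, 11-point in follow-ups.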

[2] = qHTS of pediatric cancer cell lines to identify multiple opportunities for drug repurposing: Confirmatory screen for Rh30 cells (AID 1347126); note: nearly all actives have a fitted effect of over 55% in size; note: potency is the fitted concentration of half-maximal effect
How it was run: as §1

[3] = qHTS of pediatric cancer cell lines to identify multiple opportunities for drug repurposing: Confirmatory screen for OHS-50 cells (AID 1347128);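 note: compound exposure lasted 48 h at 37 degrees C; nearly all actives have a fitted effect of over 55% in size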; note: potency is the fitted concentration of half-maximal effect
How it was run: as §1

[4] = qHTS of pediatric cancer cell lines to identify multiple opportunities for drug repurposing: Confirmatory screen for SK-N-SH cells (AID 1347129);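 note: cells exposed to compound for 48 h before viability read; nearly all actives have a fitted effect of over 60% in size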; note: potency is the fitted concentration of half-maximal effect
How it was run: as §1

[5] = tested on: Zika virus NS2B-NS3 protease; experiment: Primary screen GU AMC qHTS for Zika virus inhibitors (AID 1347154); note: nearly all actives have a fitted effect of over 70% in size; note: potency is the fitted concentration of half-maximal effect
How it was run: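 Fluorogenic AMC-substrate cleavage by noncovalent NS2B-NS3 protease complex (25 nM, pH 8.0 Tris buffer with Tween 20) followed for 15 minutes at room temperature (~20% conversion). Percent inhibition from ex340/em450 signal change, fitted by 4-parameter Hill equation.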

[6] = qHTS to identify inhibitors of the type 1 interferon - major histocompatibility complex class I in skeletal muscle: primary screen against the NCATS Pharmaceutical Collection (AID 1347407);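 note: luminescence of HiBiT knocked into endogenous HLA-B as interferon-induced MHC class I level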; note: potency is the fitted concentration of half-maximal effect
How it was run: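 A qHTS format is used: 8-point, 1:5 compound series with 46 uM top final concentration, applied alongside 4 ng/ml IFN-beta to HLA-B*08:01-HiBiT knock-in myoblasts. Luminescence is measured after 24 h treatment.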

[7] = qHTS of pediatric cancer cell lines to identify multiple opportunities for drug repurposing: Confirmatory screen for Saos-2 cells (AID 1347127); note: nearly all actives have a fitted effect of over 60% in size; note: potency is the fitted concentration of half-maximal effect
How it was run: as §1

[8] = tested on: Zika virus NS2B-NS3 protease (unlinked complex); experiment: Primary screen GU Rhodamine qHTS for Zika virus inhibitors: Unlinked NS2B-NS3 protease assay (AID 1347159); note: nearly all actives have a fitted effect of over 60% in size
How it was run: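 In dose–response format, inhibition of unlinked protease (25 nM) was measured with 1.5 microM bis-peptide Rhodamine110 substrate. Aprotinin served as the intraplate control.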

Measured: Potency

O=NN(CCCl)C(=O)NC1CCCCC1
not listed: [7] | [8]
inactive: all other assays above

NC(=O)c1cccnc1
not listed: [1] | [8]
inactive: all other assays above

CCOC(=O)[C@H](CCc1ccccc1)N[C@H]1CS[C@H](c2cccs2)CN(CC(=O)O)C1=O
not listed: [3] | [8]
inactive: all other assays above

CC(C(=O)O)c1ccc2c(c1)CC(=O)c1ccccc1S2 (stereo unspecified)
inactive: all assays above

Nc1[nH]c(=O)ncc1F
not listed: [7] | [8]
inactive: all other assays above

CC(C)C[C@H](NC(=O)[C@H](CCc1ccccc1)NC(=O)CN1CCOCC1)C(=O)N[C@@H](Cc1ccccc1)C(=O)N[C@@H](CC(C)C)C(=O)[C@@]1(C)CO1
active: [1] 0.0465 µM | [2] 0.117 µM | [7] 0.117 µM | [3] 0.208 µM | [4] 0.209 µM | [6] 0.0938 µM
inactive: [5]

CN(C)c1ccc(C(=C2C=CC(=[N+](C)C)C=C2)c2ccc(N(C)C)cc2)cc1
active: [1] 1.47 µM | [2] 1.17 µM | [7] 1.31 µM | [3] 3.69 µM | [4] 1.32 µM | [6] 9.38 µM
inactive: [5]

N=C(N)c1ccc(OCCCCCOc2ccc(C(=N)N)cc2)cc1
inactive: [1] | [3] | [4] | [5]

COC(=O)Nc1nc2ccc(S(=O)c3ccccc3)cc2[nH]1 (stereo unspecified)
inactive: [1] | [2] | [5]
active: [7] 1.47 µM | [3] 2.33 µM | [4] 2.96 µM

CCc1c2c(nc3ccc(OC(=O)N4CCC(N5CCCCC5)CC4)cc13)-c1cc3c(c(=O)n1C2)COC(=O)[C@]3(O)CC
active: [1] 16.5 µM | [2] 5.85 µM | [7] 1.85 µM | [3] 2.61 µM | [5] 5.73 µM

CS(=O)(=O)c1ccc([C@@H](O)[C@@H](CO)NC(=O)C(Cl)Cl)cc1
not listed: [7] | [8]
inactive: all other assays above

CNCC[C@H](Oc1cccc2ccccc12)c1cccs1
inactive: [1] | [2] | [7] | [5]

— PubChem BioAssay (NCATS)
